In PubChem BioAssay (Tox21):
Values joined by “and” are separate entries in the source; they are usually repeats but may differ in a detail not shown here. Equal entries are not always repeated. Records with an inconclusive call do not appear. Active and inactive are the calls of the source. Calls come from the whole dose curve; as a rule, active = well fitted activation curve with a large enough effect in the repeat runs; inconclusive = weak or mixed curves; inactive = no such curve, though single readings can be large or run the other way.

Target: Nuclear receptor subfamily 1 group I member 2 (Rattus norvegicus) (UniProt Q9R1A7)
Sequence (Q9R1A7 whole entry, looked up): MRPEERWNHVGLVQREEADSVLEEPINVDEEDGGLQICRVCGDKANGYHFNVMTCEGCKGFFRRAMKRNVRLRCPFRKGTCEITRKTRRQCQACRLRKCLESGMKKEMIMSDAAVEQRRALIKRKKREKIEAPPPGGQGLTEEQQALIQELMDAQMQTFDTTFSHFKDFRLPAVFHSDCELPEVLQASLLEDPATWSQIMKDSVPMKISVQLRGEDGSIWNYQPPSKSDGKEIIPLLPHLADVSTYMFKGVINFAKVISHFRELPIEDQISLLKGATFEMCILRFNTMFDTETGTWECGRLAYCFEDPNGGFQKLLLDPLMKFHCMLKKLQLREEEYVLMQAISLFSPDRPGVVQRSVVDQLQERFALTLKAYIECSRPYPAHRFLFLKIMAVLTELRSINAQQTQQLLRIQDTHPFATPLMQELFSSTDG
Experiment: Rat pregnane X receptor (rPXR) activation by small molecules, qHTS assay (AID 1346983); note: nearly all actives have a fitted effect of over 20% in size
Conditions: rPXR luciferase reporter cells, One-Glo luminescence, 24 h; max activation: active compounds read high
Excerpt: National Center for Advancing Translational Sciences [NCATS] NIH Chemical Genomics Center [NCGC] U.S. Environmental Protection Agency [EPA] National Institutes of Environmental Health Sciences [NIEHS] National Toxicology Program [NTP] Assay overview: The Pregnane X receptor (PXR), a ligand activated nuclear receptor plays a critical role in the regulation of genes involved in drug metabolism and transporters. PXR binds xenobiotics and when compounds interact with PXR produces enhanced expression of CYP3A genes. In humans PXR activation and CYP3A4 induction can be problematic due to their interactions with co-medicated drugs and decrease their efficacy or increase their own metabolism. However, there are known species-specific differences with regard to PXR activation that should be taken into account when animal PXR data are extrapolated to humans. A cell based rat PXR (rPXR) assay (developed by Puracyp, Inc., CA) was used to assess the activation of rPXR.
Assay Protocol Summary: rPXR cells were dispensed at 2,000 per well in 5uL of assay medium into white, solid-bottom 1536-well plates using a Multidrop Combi dispenser (Thermo Scientific). The assay plates were incubated at 37 C for 5hr before transferring 23 nL of test compounds dissolved in DMSO and positive control via Pintool station (Wako). The assay plates were incubated at 37 C for 24 hr. Then 5ul One-Glo assay reagent (Promega) was added to each plate by a Flying Reagent Dispenser (FRD, Aurora Discovery) and following 30 min incubation at room temperature, luciferase activity was quantified on a ViewLux plate reader (Perkin Elmer).
% is set by controls: 0 for no effect and ±100 for the full control effect; potency is the fitted concentration of half-maximal effect.

Which max activation does the source give for `N[C@H](C(=O)O)[C@@H]1CC(Cl)=NO1` here?
The max activation was -12.5% (inactive).

Which max activation does the source give for `NC(=O)C1c2ccccc2CCc2ccccc21` here?
Its max activation is -2.21% (inactive).

For `C[C@H]1O[C@@H](O[C@H]2CC[C@@]3(C)[C@H](CC[C@@H]4[C@@H]3C[C@@H](O)[C@]3(C)[C@@H](C5=CC(=O)OC5)CC[C@]43O)C2)C[C@H](O)[C@@H]1O[C@H]1C[C@H](O)[C@H](O[C@H]2C[C@H](O)[C@H](O[C@@H]3O[C@H](CO)[C@@H](O)[C@H](O)[C@H]3O)[C@@H](C)O2)[C@@H](C)O1`, which max activation is on record?
Its max activation is 6.34% (inactive).

Which max activation does the source give for `CC(C)CCC[C@@H](C)[C@H]1CC[C@H]2[C@@H]3CC=C4C[C@@H](O)CC[C@]4(C)[C@H]3CC[C@]12C` here?
Its max activation is -2.66% (inactive).

Which max activation does the source give for `CCOc1ccc(NC(=S)Nc2ccc(OCC)cc2)cc1` here?
The max activation was -1.61% (inactive).

`O=C1c2ccccc2C(=O)C1c1ccc(F)cc1` was tested. Which Potency did it give?
Its Potency is 28.2 µM (active).

How did the max activation turn out when `CC(C)C[C@H](NC(=O)[C@@H](COC(C)(C)C)NC(=O)[C@H](Cc1ccc(O)cc1)NC(=O)[C@H](CO)NC(=O)[C@H](Cc1c[nH]c2ccccc12)NC(=O)[C@H](Cc1cnc[nH]1)NC(=O)[C@@H]1CCC(=O)N1)C(=O)N[C@@H](CCCN=C(N)N)C(=O)N1CCC[C@H]1C(=O)NNC(N)=O` was run?
Its max activation is -1.54% (inactive).

With `CCN1\C(=C/C=C/C=C/c2sc3ccccc3[n+]2CC)Sc2ccccc21` as the compound, how does the max activation read?
Its max activation is -28.2% (inactive).

`CNCCC=C1c2ccccc2CCc2ccccc21` was tested. Which max activation did it give?
The max activation was -3.34% (inactive).

With `C=CC[N@@+]12CC[C@@]34c5ccccc5N5/C=C6/[C@H]7C[C@H]8[C@@]9(CC[N@@+]8(CC=C)C/C7=C/CO)c7ccccc7N(/C=C(/[C@@H](C[C@@H]31)/C(=C\CO)C2)[C@H]54)[C@@H]69` as the compound, how does the max activation read?
The max activation was 3.06% (inactive).

For `CCN(CC)CCOC[C@H]1O[C@@H](O)[C@H](OCCN(CC)CC)[C@@H](O)[C@@H]1O`, which max activation is on record?
The max activation was -3.03% (inactive).

How did the max activation turn out when `O=C(O)COc1ccccc1/C=N/NC(=O)c1ccncc1` was run?
The max activation was -3.2% (inactive).

For `CCCCCCCCCCCC[n+]1ccc2ccccc2c1`, which max activation is on record?
Its max activation is -19.3% (inactive).

How did the max activation turn out when `O=C[C@H](O)[C@@H](O)[C@@H](O)[C@H](O)CO` was run?
Its max activation is -2.08% (inactive).

With `Cc1cnc(C(=O)O)c[n+]1[O-]` as the compound, how does the max activation read?
Its max activation is -2.61% (inactive) and 6.98% (inactive) and -0.594% (inactive).

Which max activation does the source give for `CC(CNC(=O)c1cccnc1)NC(=O)c1cccnc1` (stereo not given) here?
The max activation was -2.47% (inactive).

How did the max activation turn out when `C[C@]12O[C@H](C[C@]1(O)CO)n1c3ccccc3c3c4c(c5c6ccccc6n2c5c31)CNC4=O` was run?
Its max activation is -24.6% (inactive).

Which Potency does the source give for `Nc1nc(NC2CC2)c2ncn([C@@H]3C=C[C@@H](CO)C3)c2n1` here?
Its Potency is 5.01 µM (active).

Which max activation does the source give for `CN=C(N)NCCC[C@H](N)C(=O)O` here?
Its max activation is -7.28% (inactive).

How did the max activation turn out when `N=C(N)n1cccn1` was run?
Its max activation is -4.29% (inactive).

`N=C(N)c1ccc(/C=C/c2ccc(C(=N)N)cc2O)cc1` was tested. Which max activation did it give?
The max activation was -1.55% (inactive).

With `CCN(CC)C(=O)c1cccnc1` as the compound, how does the max activation read?
The max activation was -3.83% (inactive).

With `O.O.O.O.O.O.O.O=S(=O)([O-])[O-].[Co+2]` as the compound, how does the max activation read?
The max activation was -2.66% (inactive).

`CN(C/C=C/c1ccccc1)Cc1cccc2ccccc12` was tested. Which max activation did it give?
Its max activation is -2.12% (inactive).

With `CCCCCCCCCCCCOS(=O)(=O)O` as the compound, how does the max activation read?
Its max activation is -3.52% (inactive).

`NC(=O)[C@H]1O[C@@H](O)[C@H](O)[C@@H](O)[C@@H]1O` was tested. Which max activation did it give?
The max activation was -0.18% (inactive).

For `CCN(CC)C(=O)[C@]1(c2ccccc2)C[C@@H]1CN`, which max activation is on record?
Its max activation is -2.63% (inactive).

Which max activation does the source give for `CC(=NCc1ccccc1)c1ccccc1O` here?
The max activation was -4.51% (inactive).

Which max activation does the source give for `CO[C@H]1C[C@H](O[C@H]2[C@H](C)[C@@H](O[C@@H]3O[C@H](C)C[C@H](N(C)C)[C@H]3O)[C@@H](C)C[C@]3(CO3)C(=O)[C@H](C)[C@@H](O)[C@@H](C)[C@@H](C)OC(=O)[C@@H]2C)O[C@@H](C)[C@@H]1O` here?
Its max activation is 3.2% (inactive).

`CC(C)(COP(=O)(O)OP(=O)(O)OC[C@H]1O[C@@H](n2cnc3c(N)ncnc32)[C@H](O)[C@@H]1OP(=O)(O)O)C(O)C(=O)NCCC(=O)NCCS` (stereo not given in full) was tested. Which max activation did it give?
Its max activation is 0.513% (inactive).

`O=C1c2c(O)cccc2[C@H]([C@@H]2O[C@H](CO)[C@@H](O)[C@H](O)[C@H]2O)c2cc(CO)cc(O)c21` was tested. Which max activation did it give?
Its max activation is 0.818% (inactive).

`NCC(O)CC(=O)O` (stereo not given) was tested. Which max activation did it give?
Its max activation is -2.62% (inactive).

Which max activation does the source give for `Cc1cc(=O)c(C(=O)N[C@@H](C(=O)N[C@@H]2C(=O)N3C(C(=O)O)=C(CSc4nnnn4C)CS[C@H]23)c2ccc(O)cc2)c[nH]1` here?
Its max activation is -0.22% (inactive).

With `O=C(O)/C=C/C(=O)Nc1ccc(S(=O)(=O)Nc2nccs2)cc1` as the compound, how does the max activation read?
Its max activation is -4.08% (inactive).

Which max activation does the source give for `CC12CCC(C[N+](C)(CCC[N+](C)(C)C)C1)C2(C)C` (stereo not given) here?
Its max activation is -1.76% (inactive).

For `CC1(C)S[C@@H]2[C@H](NC(=O)[C@@H](NC(=O)N3CCNC3=O)c3ccccc3)C(=O)N2[C@H]1C(=O)O`, which max activation is on record?
Its max activation is -1.76% (inactive).

`Cc1onc(-c2c(F)cccc2Cl)c1C(=O)N[C@@H]1C(=O)N2[C@@H]1SC(C)(C)[C@@H]2C(=O)O` was tested. Which max activation did it give?
The max activation was -1.83% (inactive) and -3.33% (inactive).

With `CCOc1ccc(S(=O)(=O)O)c2cccnc12` as the compound, how does the max activation read?
The max activation was -0.221% (inactive).

Which max activation does the source give for `NS(=O)(=O)c1cc(Cl)c(Cl)c(S(N)(=O)=O)c1` here?
The max activation was -2.98% (inactive).

Which max activation does the source give for `CNC(=O)C[C@@H](N)C(=O)N[C@@H](C(=O)N[C@@H]1C(=O)N2[C@@H]1SC(C)(C)[C@@H]2C(=O)O)c1ccc(O)cc1` here?
Its max activation is -2.18% (inactive).
